From ChEMBL document CHEMBL2218924, “A broad activity screen in support of a chemogenomic map for kinase signalling research and drug discovery” (Biochem J, 2013)

Legend:
[1] = molecular target: T1, Serine/threonine-protein kinase TBK1 (Homo sapiens) (UniProt Q9UHD2); settings: at 10 µM
T1 sequence (whole entry): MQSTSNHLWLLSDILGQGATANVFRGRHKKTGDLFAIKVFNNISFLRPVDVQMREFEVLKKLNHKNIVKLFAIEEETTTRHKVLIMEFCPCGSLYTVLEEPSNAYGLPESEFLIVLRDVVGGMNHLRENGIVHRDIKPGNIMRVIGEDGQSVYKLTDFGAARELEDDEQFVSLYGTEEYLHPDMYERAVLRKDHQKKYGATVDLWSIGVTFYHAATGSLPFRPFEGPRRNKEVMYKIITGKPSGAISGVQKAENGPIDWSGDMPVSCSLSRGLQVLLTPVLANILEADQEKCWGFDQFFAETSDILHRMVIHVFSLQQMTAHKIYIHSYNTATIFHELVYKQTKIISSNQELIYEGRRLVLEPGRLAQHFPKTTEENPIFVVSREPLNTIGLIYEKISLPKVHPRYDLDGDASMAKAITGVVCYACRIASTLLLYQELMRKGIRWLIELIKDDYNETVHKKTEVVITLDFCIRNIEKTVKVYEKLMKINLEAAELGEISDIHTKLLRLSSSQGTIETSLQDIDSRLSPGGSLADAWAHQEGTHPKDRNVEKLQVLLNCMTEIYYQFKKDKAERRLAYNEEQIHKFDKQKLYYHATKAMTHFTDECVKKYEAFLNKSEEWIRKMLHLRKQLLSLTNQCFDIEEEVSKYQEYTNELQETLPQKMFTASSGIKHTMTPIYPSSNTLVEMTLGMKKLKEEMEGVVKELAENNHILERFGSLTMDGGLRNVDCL

[2] = molecular target: T2, TGF-beta receptor type-1 (Homo sapiens) (UniProt P36897); settings: at 1 µM
T2 sequence (whole entry): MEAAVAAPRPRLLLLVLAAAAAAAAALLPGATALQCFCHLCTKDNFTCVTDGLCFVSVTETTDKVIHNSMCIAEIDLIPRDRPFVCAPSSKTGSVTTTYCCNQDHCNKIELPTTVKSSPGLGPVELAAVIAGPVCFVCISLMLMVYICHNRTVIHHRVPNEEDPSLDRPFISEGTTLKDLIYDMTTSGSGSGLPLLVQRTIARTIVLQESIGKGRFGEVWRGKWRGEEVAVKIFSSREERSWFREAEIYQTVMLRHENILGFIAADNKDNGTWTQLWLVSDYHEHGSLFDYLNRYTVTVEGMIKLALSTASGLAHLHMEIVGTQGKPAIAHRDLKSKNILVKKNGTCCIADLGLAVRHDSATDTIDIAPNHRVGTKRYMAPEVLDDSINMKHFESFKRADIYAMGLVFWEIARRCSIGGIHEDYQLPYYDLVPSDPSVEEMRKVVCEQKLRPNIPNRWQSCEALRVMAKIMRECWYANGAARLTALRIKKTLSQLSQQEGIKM

[3] = molecular target: T2, TGF-beta receptor type-1 (Homo sapiens); settings: at 10 µM
[4] = molecular target: T3, Inhibitor of nuclear factor kappa-B kinase subunit alpha (Homo sapiens) (UniProt O15111); settings: at 1 µM
T3 sequence (whole entry): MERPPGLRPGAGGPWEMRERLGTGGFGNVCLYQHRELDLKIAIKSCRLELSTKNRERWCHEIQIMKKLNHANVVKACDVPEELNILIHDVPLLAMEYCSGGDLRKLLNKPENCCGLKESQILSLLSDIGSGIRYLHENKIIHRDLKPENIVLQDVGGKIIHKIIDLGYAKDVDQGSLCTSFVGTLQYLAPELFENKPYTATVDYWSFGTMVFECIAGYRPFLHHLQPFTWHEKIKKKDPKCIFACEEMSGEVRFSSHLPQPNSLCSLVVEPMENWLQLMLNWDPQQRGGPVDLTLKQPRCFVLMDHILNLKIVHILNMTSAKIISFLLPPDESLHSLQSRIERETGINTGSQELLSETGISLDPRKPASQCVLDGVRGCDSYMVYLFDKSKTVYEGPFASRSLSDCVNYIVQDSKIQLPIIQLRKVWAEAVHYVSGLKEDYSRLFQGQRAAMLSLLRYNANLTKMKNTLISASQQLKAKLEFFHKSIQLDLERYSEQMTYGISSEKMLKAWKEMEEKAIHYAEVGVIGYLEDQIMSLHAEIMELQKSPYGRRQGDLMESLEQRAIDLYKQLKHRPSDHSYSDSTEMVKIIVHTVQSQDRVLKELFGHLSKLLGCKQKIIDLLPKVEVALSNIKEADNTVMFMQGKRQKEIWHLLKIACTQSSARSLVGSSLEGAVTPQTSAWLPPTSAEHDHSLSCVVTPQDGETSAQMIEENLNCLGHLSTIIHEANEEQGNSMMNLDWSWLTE

[5] = molecular target: T3, Inhibitor of nuclear factor kappa-B kinase subunit alpha (Homo sapiens); settings: at 10 µM
[6] = molecular target: T4, Inhibitor of nuclear factor kappa-B kinase subunit beta (Homo sapiens) (UniProt O14920); settings: at 1 µM
T4 sequence (whole entry): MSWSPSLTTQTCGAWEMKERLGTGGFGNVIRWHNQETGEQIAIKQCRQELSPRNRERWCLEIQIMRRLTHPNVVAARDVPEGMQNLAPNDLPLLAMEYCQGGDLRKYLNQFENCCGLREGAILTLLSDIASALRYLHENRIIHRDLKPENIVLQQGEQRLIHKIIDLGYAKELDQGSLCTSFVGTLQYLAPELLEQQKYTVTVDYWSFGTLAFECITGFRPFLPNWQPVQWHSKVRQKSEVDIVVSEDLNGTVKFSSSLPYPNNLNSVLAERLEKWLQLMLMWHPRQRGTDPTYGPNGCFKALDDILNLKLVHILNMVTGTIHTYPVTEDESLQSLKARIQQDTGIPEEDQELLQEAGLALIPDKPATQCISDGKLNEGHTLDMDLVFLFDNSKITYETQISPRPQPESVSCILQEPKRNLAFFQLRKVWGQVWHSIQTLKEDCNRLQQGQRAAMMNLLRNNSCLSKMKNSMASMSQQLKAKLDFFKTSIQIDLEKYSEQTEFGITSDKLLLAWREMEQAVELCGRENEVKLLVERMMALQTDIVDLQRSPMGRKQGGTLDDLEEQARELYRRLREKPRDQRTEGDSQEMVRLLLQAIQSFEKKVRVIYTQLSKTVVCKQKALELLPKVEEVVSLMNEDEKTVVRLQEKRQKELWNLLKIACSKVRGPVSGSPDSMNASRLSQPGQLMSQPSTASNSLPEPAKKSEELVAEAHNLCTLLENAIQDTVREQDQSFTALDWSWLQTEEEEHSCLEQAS

[7] = molecular target: T4, Inhibitor of nuclear factor kappa-B kinase subunit beta (Homo sapiens); settings: at 10 µM
[8] = molecular target: Interleukin-1 receptor-associated kinase 1 (Homo sapiens) (UniProt P51617); settings: at 1 µM
Chain of Interleukin-1 receptor-associated kinase 1 (Homo sapiens) (P51617 whole entry, looked up): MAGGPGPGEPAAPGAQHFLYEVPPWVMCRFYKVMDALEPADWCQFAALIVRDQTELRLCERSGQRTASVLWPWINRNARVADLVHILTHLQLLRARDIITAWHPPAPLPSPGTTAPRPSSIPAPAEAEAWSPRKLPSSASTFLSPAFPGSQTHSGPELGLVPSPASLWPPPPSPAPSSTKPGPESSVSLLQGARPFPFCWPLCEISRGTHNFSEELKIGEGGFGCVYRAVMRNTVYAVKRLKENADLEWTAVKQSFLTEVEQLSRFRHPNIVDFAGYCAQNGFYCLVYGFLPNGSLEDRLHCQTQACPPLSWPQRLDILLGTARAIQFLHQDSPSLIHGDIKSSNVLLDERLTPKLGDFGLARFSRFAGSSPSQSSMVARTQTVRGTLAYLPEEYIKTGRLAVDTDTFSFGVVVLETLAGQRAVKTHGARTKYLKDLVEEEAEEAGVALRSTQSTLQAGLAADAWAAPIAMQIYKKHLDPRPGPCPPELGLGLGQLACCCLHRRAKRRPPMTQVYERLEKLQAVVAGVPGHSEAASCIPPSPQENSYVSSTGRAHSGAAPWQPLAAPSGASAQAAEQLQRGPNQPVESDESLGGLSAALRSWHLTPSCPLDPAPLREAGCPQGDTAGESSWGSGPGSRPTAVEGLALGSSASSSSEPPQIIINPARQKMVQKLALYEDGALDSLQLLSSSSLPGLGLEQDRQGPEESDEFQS

[9] = molecular target: Interleukin-1 receptor-associated kinase 1 (Homo sapiens) (UniProt P51617); settings: at 10 µM
[10] = molecular target: T5, Interleukin-1 receptor-associated kinase 4 (Homo sapiens) (UniProt Q9NWZ3); settings: at 1 µM
T5 sequence (whole entry): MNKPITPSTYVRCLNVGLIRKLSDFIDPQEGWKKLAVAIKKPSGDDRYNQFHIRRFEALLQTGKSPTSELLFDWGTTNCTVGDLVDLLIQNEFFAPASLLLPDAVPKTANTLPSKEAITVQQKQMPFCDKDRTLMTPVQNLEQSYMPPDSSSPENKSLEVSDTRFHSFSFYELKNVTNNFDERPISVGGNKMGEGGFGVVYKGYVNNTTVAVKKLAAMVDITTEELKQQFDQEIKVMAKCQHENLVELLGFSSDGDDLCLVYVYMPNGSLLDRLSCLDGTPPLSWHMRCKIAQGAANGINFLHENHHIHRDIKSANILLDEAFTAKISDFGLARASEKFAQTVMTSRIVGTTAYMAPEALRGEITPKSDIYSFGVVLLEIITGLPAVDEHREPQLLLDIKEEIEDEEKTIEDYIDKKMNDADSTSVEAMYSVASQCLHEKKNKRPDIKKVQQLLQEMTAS

[11] = molecular target: T5, Interleukin-1 receptor-associated kinase 4 (Homo sapiens); settings: at 10 µM
[12] = molecular target: Insulin receptor-related protein (Homo sapiens) (UniProt P14616); settings: at 1 µM
Chain of Insulin receptor-related protein (Homo sapiens) (P14616 27-742 limits assumed): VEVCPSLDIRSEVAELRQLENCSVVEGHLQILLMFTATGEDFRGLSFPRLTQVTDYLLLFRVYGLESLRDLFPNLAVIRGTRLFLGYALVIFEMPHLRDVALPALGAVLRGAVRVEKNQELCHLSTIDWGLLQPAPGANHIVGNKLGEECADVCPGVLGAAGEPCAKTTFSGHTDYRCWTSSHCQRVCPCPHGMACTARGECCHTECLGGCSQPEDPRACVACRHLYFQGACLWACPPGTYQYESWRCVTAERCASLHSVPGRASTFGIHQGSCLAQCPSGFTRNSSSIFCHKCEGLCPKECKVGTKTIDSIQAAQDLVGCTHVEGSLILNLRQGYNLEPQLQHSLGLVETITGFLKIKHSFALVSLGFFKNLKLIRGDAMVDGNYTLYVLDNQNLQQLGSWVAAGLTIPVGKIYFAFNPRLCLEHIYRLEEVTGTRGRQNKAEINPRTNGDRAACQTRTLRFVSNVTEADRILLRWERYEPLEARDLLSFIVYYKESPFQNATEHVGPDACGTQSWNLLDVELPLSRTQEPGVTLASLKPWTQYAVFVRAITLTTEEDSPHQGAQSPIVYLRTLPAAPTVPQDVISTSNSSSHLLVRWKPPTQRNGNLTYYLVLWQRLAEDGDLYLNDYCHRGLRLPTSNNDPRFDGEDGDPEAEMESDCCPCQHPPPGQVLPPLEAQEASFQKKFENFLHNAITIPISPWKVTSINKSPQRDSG
Chain of Insulin receptor-related protein (Homo sapiens) (P14616 747-1297 limits assumed): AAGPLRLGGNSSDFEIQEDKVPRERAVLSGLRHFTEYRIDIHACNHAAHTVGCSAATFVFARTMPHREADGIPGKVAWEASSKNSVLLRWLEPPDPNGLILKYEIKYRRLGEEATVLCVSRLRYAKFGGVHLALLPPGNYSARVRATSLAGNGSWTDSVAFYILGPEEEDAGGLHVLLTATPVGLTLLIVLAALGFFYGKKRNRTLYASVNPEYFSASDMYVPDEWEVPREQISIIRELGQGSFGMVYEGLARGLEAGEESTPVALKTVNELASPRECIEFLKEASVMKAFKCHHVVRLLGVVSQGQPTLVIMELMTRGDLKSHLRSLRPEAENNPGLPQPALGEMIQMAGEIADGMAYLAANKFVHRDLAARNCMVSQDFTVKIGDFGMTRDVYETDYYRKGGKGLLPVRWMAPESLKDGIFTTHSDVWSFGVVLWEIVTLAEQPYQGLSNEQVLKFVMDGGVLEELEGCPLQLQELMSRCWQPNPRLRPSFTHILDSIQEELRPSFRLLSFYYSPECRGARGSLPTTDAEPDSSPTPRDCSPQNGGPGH

[13] = molecular target: Insulin receptor-related protein (Homo sapiens) (UniProt P14616); settings: at 10 µM
[14] = molecular target: T6, Tyrosine-protein kinase ITK/TSK (Homo sapiens) (UniProt Q08881); settings: at 1 µM
T6 sequence (whole entry): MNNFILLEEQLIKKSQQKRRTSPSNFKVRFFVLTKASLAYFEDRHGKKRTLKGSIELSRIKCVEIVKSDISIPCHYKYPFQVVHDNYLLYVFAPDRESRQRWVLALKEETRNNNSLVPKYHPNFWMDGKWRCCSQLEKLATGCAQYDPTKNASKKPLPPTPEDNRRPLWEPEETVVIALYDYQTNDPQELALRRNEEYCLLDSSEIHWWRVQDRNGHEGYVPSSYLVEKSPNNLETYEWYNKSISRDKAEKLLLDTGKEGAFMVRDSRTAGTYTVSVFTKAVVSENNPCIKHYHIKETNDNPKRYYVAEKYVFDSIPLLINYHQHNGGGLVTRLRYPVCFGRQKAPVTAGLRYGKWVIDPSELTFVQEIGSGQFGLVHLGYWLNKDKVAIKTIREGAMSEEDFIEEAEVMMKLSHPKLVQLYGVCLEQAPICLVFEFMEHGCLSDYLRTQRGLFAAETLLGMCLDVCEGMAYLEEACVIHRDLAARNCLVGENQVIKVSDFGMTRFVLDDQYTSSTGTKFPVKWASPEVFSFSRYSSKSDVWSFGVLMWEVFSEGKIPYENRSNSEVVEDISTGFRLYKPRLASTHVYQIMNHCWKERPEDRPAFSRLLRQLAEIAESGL

[15] = molecular target: Insulin-like growth factor 1 receptor (Homo sapiens) (UniProt P08069); settings: at 1 µM
Chain of Insulin-like growth factor 1 receptor (Homo sapiens) (P08069 31-736 limits assumed): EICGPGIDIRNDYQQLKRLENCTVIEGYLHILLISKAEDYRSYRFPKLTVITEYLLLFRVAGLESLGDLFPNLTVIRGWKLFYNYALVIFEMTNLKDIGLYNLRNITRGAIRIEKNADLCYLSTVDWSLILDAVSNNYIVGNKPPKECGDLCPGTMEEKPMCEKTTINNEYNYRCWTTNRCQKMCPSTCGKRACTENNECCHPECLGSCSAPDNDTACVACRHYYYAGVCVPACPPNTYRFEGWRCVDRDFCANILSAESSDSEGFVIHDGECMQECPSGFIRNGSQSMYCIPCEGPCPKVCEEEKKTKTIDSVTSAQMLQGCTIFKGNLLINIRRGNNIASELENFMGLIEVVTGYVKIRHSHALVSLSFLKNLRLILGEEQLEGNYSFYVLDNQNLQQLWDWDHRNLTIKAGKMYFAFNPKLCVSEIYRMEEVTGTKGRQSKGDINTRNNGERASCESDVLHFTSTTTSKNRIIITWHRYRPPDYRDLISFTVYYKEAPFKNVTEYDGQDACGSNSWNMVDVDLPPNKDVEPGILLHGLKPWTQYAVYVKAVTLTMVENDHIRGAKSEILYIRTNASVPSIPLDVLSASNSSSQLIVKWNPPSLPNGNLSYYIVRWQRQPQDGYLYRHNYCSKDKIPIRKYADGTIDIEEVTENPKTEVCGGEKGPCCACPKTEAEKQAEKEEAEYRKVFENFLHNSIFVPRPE
Chain of Insulin-like growth factor 1 receptor (Homo sapiens) (P08069 741-1367 limits assumed): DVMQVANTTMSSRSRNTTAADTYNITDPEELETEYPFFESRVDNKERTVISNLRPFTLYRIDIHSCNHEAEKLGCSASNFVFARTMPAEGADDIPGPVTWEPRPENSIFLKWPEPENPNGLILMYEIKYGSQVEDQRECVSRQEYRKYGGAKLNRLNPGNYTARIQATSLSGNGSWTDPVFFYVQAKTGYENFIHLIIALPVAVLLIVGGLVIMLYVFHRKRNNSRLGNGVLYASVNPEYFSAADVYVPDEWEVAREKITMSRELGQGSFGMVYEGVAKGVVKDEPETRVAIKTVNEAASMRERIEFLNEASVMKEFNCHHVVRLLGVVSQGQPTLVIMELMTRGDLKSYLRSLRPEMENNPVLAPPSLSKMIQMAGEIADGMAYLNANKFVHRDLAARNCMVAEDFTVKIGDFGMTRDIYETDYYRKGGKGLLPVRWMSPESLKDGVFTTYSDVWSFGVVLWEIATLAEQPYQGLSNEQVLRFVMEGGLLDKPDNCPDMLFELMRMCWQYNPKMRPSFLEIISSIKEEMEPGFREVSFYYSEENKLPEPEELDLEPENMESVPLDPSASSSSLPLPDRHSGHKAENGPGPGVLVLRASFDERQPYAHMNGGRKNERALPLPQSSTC

[16] = molecular target: Insulin-like growth factor 1 receptor (Homo sapiens) (UniProt P08069); settings: at 10 µM
[17] = molecular target: Insulin receptor (Homo sapiens) (UniProt P06213); settings: at 1 µM
Chain of Insulin receptor (Homo sapiens) (P06213 28-758 limits assumed): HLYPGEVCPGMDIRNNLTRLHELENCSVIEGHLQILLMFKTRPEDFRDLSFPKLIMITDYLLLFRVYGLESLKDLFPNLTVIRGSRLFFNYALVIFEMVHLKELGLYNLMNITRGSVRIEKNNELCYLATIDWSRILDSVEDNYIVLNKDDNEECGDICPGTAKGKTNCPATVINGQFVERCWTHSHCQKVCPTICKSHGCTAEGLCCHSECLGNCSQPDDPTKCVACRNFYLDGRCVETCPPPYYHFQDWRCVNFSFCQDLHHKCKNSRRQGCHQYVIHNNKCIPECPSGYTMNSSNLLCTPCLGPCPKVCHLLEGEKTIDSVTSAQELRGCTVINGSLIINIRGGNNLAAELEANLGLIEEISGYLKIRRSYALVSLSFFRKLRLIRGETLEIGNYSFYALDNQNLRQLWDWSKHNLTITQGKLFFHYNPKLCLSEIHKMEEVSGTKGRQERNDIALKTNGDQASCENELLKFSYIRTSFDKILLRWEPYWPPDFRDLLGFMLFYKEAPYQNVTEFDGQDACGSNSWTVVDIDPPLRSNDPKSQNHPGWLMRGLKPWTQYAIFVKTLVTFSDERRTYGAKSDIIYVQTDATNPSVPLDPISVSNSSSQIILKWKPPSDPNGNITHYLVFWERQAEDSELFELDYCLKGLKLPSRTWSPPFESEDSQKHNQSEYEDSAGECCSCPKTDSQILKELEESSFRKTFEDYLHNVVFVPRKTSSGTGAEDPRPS
Chain of Insulin receptor (Homo sapiens) (P06213 763-1382 limits assumed): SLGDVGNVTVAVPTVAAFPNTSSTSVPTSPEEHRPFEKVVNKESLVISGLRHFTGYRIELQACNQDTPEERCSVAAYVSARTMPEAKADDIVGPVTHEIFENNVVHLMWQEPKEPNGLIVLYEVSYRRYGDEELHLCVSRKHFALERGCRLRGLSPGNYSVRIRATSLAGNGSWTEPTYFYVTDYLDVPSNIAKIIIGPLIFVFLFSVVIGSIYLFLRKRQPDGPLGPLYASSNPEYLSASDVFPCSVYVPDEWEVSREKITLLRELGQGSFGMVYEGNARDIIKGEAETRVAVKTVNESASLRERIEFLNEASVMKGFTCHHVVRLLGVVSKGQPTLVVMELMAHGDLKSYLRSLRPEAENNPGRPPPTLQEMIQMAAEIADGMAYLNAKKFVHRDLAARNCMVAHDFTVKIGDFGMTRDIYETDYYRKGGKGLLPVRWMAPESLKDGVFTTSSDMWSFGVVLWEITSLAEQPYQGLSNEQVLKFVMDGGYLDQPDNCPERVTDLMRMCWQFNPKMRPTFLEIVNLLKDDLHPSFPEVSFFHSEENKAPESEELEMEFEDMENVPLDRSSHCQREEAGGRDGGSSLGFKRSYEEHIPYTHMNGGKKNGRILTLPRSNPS

[18] = molecular target: Insulin receptor (Homo sapiens) (UniProt P06213); settings: at 10 µM
[19] = molecular target: Insulin receptor (Homo sapiens) (UniProt P06213); settings: at 1 µM; remark: listed apart in the source
[20] = molecular target: Insulin receptor (Homo sapiens) (UniProt P06213); settings: at 10 µM; remark: listed apart in the source

SMILES | residual activity [1] | residual activity [2] | residual activity [3] | residual activity [4] | residual activity [5] | residual activity [6] | residual activity [7] | residual activity [8] | residual activity [9] | residual activity [10] | residual activity [11] | residual activity [12] | residual activity [13] | residual activity [14] | residual activity [15] | residual activity [16] | residual activity [17] | residual activity [18] | residual activity [19] | residual activity [20]
Cn1c2ccccc2c2c3c(c4c5ccccc5n(CCC#N)c4c21)CNC3=O | 9% | 69% | 63% | 48% | 19% | 72% | 63% | 47% | 44% | -1% | 4% | 69% | 53% | 4% |  |  |  |  |  | 
COc1cc2nccc(Oc3ccc(NC(=S)NC(=O)c4ccccc4C)cc3)c2cc1OC | 48% | 78% | 77% |  |  |  |  | 79% | 67% | 96% |  | 121% | 74% | 79% | 87% | 73% | 92% | 138% | 97% | 92%
CC(C)(C)n1nc(Cc2cccc3ccccc23)c2c(N)ncnc21 | 67% | 78% | 57% | 99% | 128% | 104% | 92% | 90% | 77% | 105% | 81% | 124% | 78% | 107% | 100% | 73% | 98% | 65% | 95% | 63%
